Screening results (PubChem)
Sampled rows, rich in hits. Any-hit rate of the full collection: about 1.2%.
Rv3671c inh = inhibits the M. tuberculosis serine protease Rv3671c | P9WHR9 | 320,000 tested, 0.048% active | inhibition, % at 5.96 µM | AID 2606; in the data active means inhibition above about 38%;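 further: extracellular domain of Rv3671c used as enzyme; 0% = enzyme with DMSO and 100% = no enzyme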
Target sequence (P9WHR9 whole entry, looked up, the tested form may be a part): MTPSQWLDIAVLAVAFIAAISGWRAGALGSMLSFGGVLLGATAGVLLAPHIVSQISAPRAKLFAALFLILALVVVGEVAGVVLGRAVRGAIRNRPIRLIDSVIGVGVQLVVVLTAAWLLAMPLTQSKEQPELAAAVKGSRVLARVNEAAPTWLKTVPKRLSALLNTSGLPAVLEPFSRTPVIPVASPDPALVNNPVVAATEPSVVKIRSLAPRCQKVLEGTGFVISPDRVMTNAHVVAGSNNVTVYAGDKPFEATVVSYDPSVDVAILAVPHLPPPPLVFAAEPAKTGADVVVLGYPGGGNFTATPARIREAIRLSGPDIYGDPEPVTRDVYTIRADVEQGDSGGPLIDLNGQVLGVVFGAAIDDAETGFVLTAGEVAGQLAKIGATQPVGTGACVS
PriA SSB inh = inhibitors of Klebsiella pneumoniae PriA binding to SSB C-terminal tail; 430,000 tested, 0.6% active; inhibition, % at 33 µM; AlphaScreen SSBct-PriA binding, biotinylated peptide; in the data active means inhibition mostly above about 37%, no sharp cut-off; inactive means mostly below about 20%;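 further: plate controls were negative control peptide for no effect and reference peptide for full effect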
UGM FP inh = inhibitors of M. tuberculosis UDP-galactopyranose mutase | P9WIQ1 | purified UGM, fluorescence polarization probe displacement | inhibition, % at 10 µM | 320,000 tested, 0.06% active; in the data active means inhibition above about 10%, passing the limit was not always enough
PrPC surface inh = inhibitors of human cell surface prion protein PrPC | P04156 | TR-FRET read-out | inhibition, % at 13.8 µM | 370,000 tested, 0.43% active; in the data active means inhibition above about 24%; further: 0% = median of the test wells and 100% = reference compound wells
PrP UTR inh = inhibition of PrP 5' UTR reporter expression; 340,000 tested, 0.35% active; cell-based PrP 5' UTR mRNA reporter, plate reader; inhibition, % (concentration not given with the values); in the data active means inhibition above about 52%; further: 0 = median of the neutral control wells
FadD28 binding = inhibitors of Mycobacterium tuberculosis FadD28 bisubstrate binding | FadD28 bisubstrate probe binding, fluorescence polarization | 360,000 tested, 0.22% active | inhibition, % at 12.5 µM; in the data active means inhibition above about 8.5%, passing the limit was not always enough
An asterisk follows results filed as active; . = no result given; ! = repeats disagree.

SMILES	Rv3671c inh	PriA SSB inh	UGM FP inh	PrPC surface inh	PrP UTR inh	FadD28 binding
CCCCCCCCCn1c2c(c(=N)c3c1CCC3)CCCC2	.	9	.	.	-14	-5
Cc1ccc(NC(=O)C2CCCCC2C(=O)O)c(C)c1 (centres undefined)	.	-4	.	.	.	.
CC1Cc2ccccc2N1C(=O)c1ccc(N2CCCC2)c([N+](=O)[O-])c1 (centres undefined)	-9	46*	2	-9	-4	-1
COC(=O)C1=C(c2ccccc2OCc2ccccc2)C[C@@H]2CC[C@H]1N2C(=O)NCc1ccc(N(C)C)cc1	8	53*	1	8	-9	0
Cc1cc(NC(=O)/C=C/c2ccccc2Cl)n(C(C)C)n1	.	6	.	.	.	.
COC(=O)CSc1cccc2cccnc12	.	38	.	.	.	.
Cc1ccc(NC(=O)CSc2ncc(-c3cccc(Cl)c3)o2)cc1C	.	8	.	.	.	.
COc1ccc(C=Nc2cccnc2N)cc1	8	-16	4	.	-20	0
CSC1=NSC2=NC(=O)/C(=C/c3coc4ccc(O)cc4c3=O)C(=N)N12	-14	7	-3	-4	-21	12*
O=[N+]([O-])c1cnc(Nc2ccc(S(=O)(=O)Nc3nccs3)cc2)c([N+](=O)[O-])c1	.	38*	.	.	.	.
O=C(c1ccc(N2CCCCC2)c([N+](=O)[O-])c1)N(Cc1ccccc1)c1ccccn1	3	52*	-1	5	-18	-2
C[C@]12CCC(=O)C[C@@H]1CC[C@@H]1[C@@H]2CC[C@]2(C)[C@@H](O)CC[C@@H]12	-7	2	.	5	-12	-2
O=S(=O)(c1ccc(Cl)cc1)N1CCN(Cc2ccc(O)c3ncccc23)CC1	15	15	-1	2	23	-1
NC(=NN=Cc1ccco1)C(N)=NN=Cc1ccco1	.	31	.	.	.	.
CCc1ccc(C2=NNC(=Nc3cccc(S(=O)(=O)N(C)C)c3)SC2)cc1	-13	42*	1	18	-14	1
O=C(c1c(F)cccc1Cl)N1CCC(CSC2=NCCS2)CC1	.	18	.	.	.	.
N#Cc1c(NC(=O)c2ccc(S(=O)(=O)N3CCOCC3)cc2)sc2c1CCN(Cc1ccccc1)C2	.	-19	.	.	.	.
CCOC1=C/C(=C/c2c(N)n3nc(-c4ccccc4)sc3nc2=O)C=CC1=O	.	.	.	8	-6	16*
O=C(NCc1ccccn1)c1sccc1S(=O)(=O)N1CCN(c2ccccc2)CC1	.	-3	.	.	.	.
c1ccc2c(C(c3ccc4c(c3)OCO4)c3c[nH]c4ccccc34)c[nH]c2c1	.	37*	.	.	.	.
CN(c1ccccc1)c1ccc(/C=C(/CCC(=O)O)c2nc3ccccc3s2)cc1[N+](=O)[O-]	.	-4	.	-12	-2	19*
CS(=O)(=O)c1ccc(CC(=O)Nc2nnc(Cc3ccc4c(c3)OCCO4)o2)cc1	.	47*	.	.	.	.
O=C(Cn1cnc2c([nH]c3ccccc32)c1=O)NC1CCN(Cc2ccccc2)CC1	.	-14	.	.	.	.
[O-][N+]1=c2ccc(Nc3ccccc3)cc2=NC12CCCCC2	-20	57*	0	-10	-14	-1
O=c1oc2cc(S(=O)(=O)N3CCOCC3)ccc2n1Cc1ccc([N+](=O)[O-])cc1	.	48*	.	.	.	.
SMILES	Rv3671c inh	PriA SSB inh	UGM FP inh	PrPC surface inh	PrP UTR inh	FadD28 binding
Cc1ccc(C(=O)N/C(=C\c2ccco2)C(=O)NCCCn2ccnc2)cc1C	-3	86*	-1	0	-11	-4
CCOc1cccc2cc(C(=O)Nc3nnc(Cc4cccs4)o3)oc12	.	-1	.	.	.	.
CC(=O)O/N=C1\C(=O)N(Cc2ccc(C)cc2)c2ccccc21	.	.	.	-7	-3	-2
CC(=NNC(=S)Nc1ccc(C)cc1)c1cc2ccccc2o1	.	38*	.	.	.	.
Cc1ccccc1C(=O)N1CCN(CCNC(=O)C(=O)Nc2ccc(Br)cc2)CC1	-3	39*	5	12	-6	-2
Cc1ccc(OCc2nc(C#N)c(N3CCCCC3)o2)cc1	-3	45*	-1	-5	-9	-4
O=C(CCc1ccccc1Br)N1CCC(c2ccsc2)CC1	.	-4	.	.	.	.
C=CCNC(=S)NNC(=O)c1ccccn1	.	148*	.	.	.	.
Cn1nc(-c2ccccc2NC(=O)c2ccc(Cn3ccnc3)cc2)ccc1=O	.	1	.	.	.	.
COc1cc([N+](=O)[O-])cc(/C=C2/SC(=S)N(Cc3ccccc3)C2=O)c1O	-148	-11	-7	-11	0	47*
O=C(NCc1ccccc1)c1sc(=S)n2c1[nH]c(=O)c1ccccc12	-7	-5	0	-3	-25	41*
COc1ccc(Cl)cc1NC(=O)CSc1nccn1-c1ccc(F)cc1	.	3	.	.	.	.
O=C(NCCCn1ccnc1)Nc1ccc(Cl)c(Cl)c1	-2	76*	-5	3	-35	-8
N[C@@H](Cc1cc(I)c(O)c(I)c1)C(=O)O	-6	-2	1	5	-11	10*
Cc1ccc2nc(N(CCCn3ccnc3)C(=O)C3COc4ccccc4O3)sc2c1 (centres undefined)	.	35*	.	.	.	.
c1ccc(-c2c(-c3ccccc3)n(Cc3ccco3)c3ncnc(NCCCn4ccnc4)c23)cc1	7	52*	0	-10	6	-5
CN(C)CCCN(C(=O)c1ccc(S(=O)(=O)N(C)Cc2ccccc2)cc1)c1nc2cc3c(cc2s1)OCO3	7	40*!	-2	-15	-1	-7
NCC(=O)Nn1cnnc1CN	.	98*	.	.	.	.
CC[n+]1c(/C=C/C=C/N(C(C)=O)c2ccccc2)sc2ccccc21	-25	2	1	2	-6	-11
CCOc1cc(C2NC(=O)NC(c3ccccc3)=C2C(C)=O)ccc1OCC(N)=O (centres undefined)	-2	-14	1	0	1	-2
Cn1c(=O)c(NC2CCCCC2)c2c3c(cccc31)C(=O)c1ccccc1-2	.	-6	.	1	-26	-1
O=C(CSc1cccc2cccnc12)N1CCCC1	-18	79*	1	-6	-7	-1
CCN(CC)c1ccc(Nc2nc(-c3cccnc3)cs2)cc1	7	41*	-1	0	-89	-3
CCOc1ccc2nc(N(CCN(C)C)C(=O)c3cc4ccccc4cc3OC)sc2c1	3	44*!	-1	.	-14	-2
COc1ccc2nc(N(CCN(C)C)C(=O)c3ccc(C(=O)c4ccccc4)cc3)sc2c1	-6	50*	4	-3	-16	1
SMILES	Rv3671c inh	PriA SSB inh	UGM FP inh	PrPC surface inh	PrP UTR inh	FadD28 binding
CNC(=O)c1c(NC(=O)c2ccc(S(=O)(=O)N3CCCC3)cc2)sc2c1CCN(C(C)C)C2	-11	.	-1	-16	.	.
CN1C(=O)N(CC(=O)Nc2nc(-c3ccccn3)cs2)C(=O)C12CCCCC2	.	101*	.	.	.	.
CN(C)S(=O)(=O)c1ccc(C(=O)Nc2nnc(-c3ccc4c(c3)CCCC4)o2)cc1	1	-9	5	1	4	-2
Oc1ccc(CNc2ccc(F)cc2)c2cccnc12	-10	78*	-2	-3	-14	0
Cc1ccc(Nc2ccc(N)cc2S(=O)(=O)O)cc1	-2	-19	0	-8	-36	85*
CCC(CO)Oc1cc(NCc2cc(C)cc(C)c2)c2ncn(C(C)C)c2c1 (centres undefined)	-2	55*	-3	1	10	3
